# Assay results reported in PubChem BioAssay (NCI).
# About 83,000 compounds went through this panel and 20% of them were active in at least one assay; those are over-represented in the sample as a whole.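 The test compound was applied at a single concentration to cells in 96-well plates for 48 hours, and percent growth was recorded.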 A number with no mark means an inactive call. Calls of active or inactive are those of the source. How the source made its calls: active means growth percent below 10; inactive means the rest.
# Legend:
# Test in all cases: NCI-60 one-dose screen, 48 h (100 = growth as untreated, 0 = no growth, -100 = all killed)
# Details in all cases: 10 µM
# NCI-H23 lung = system: NCI-H23 lung
# NCI-H226 lung = system: NCI-H226 lung
# NCI-H322M lung = system: NCI-H322M lung
# HOP-62 NSCLC = system: HOP-62 NSCLC
# NCI-H460 lung = system: NCI-H460 lung
# NCI-H522 lung = system: NCI-H522 lung
# A549/ATCC NSCLC = system: A549/ATCC NSCLC
# 786-0 renal = system: 786-0 renal
# COLO 205 colon = system: COLO 205 colon
# DU-145 prostate = system: DU-145 prostate
# K-562 leukemia = system: K-562 leukemia
# MALME-3M melanoma = system: MALME-3M melanoma
# MDA-MB-231 breast = system: MDA-MB-231 breast
# RXF 393 renal = system: RXF 393 renal
# SF-268 CNS = system: SF-268 CNS
# SF-295 CNS = system: SF-295 CNS
# SF-539 CNS = system: SF-539 CNS
# UACC-257 melanoma = system: UACC-257 melanoma
# M14 melanoma = system: M14 melanoma
# HCT-15 colon = system: HCT-15 colon
SMILES,growth (NCI-H23 lung) [%],growth (NCI-H226 lung) [%],growth (NCI-H322M lung) [%],growth (HOP-62 NSCLC) [%],growth (NCI-H460 lung),growth (NCI-H522 lung),growth (A549/ATCC NSCLC) [%],growth (786-0 renal) [%],growth (COLO 205 colon),growth (DU-145 prostate),growth (K-562 leukemia),growth (MALME-3M melanoma) [%],growth (MDA-MB-231 breast),growth (RXF 393 renal),growth (SF-268 CNS) [%],growth (SF-295 CNS),growth (SF-539 CNS),growth (UACC-257 melanoma) [%],growth (M14 melanoma) [%],growth (HCT-15 colon) [%]
CC1=C(N2CCOCC2)C(N2CCOCC2)=C(C)C(=O)C1=O,103,98.2,114,93.6,104%,99.1%,102,102,103%,108%,93%,101,115%,101%,93.3,97.2%,103%,91.5,103,99.6
Nc1c(C(=O)Nc2cccc3ccccc23)sc2nc3c(cc12)C(=O)CCC3,18,54.1,37.6,26.1,5.05% (active),-8.85% (active),23.4,46.1,-20.7% (active),-9.63% (active),10.3%,59.9,8.28% (active),-5.71% (active),36.1,-1.44% (active),-13.1% (active),45,12.6,18.9
O=C(Nc1ccc(Cl)c([N+](=O)[O-])c1)Nc1nc2ccccc2s1,64.5,86.4,101,90.1,82%,36.1%,27.2,90.3,108%,107%,74.9%,67.6,86.2%,113%,106,71%,83.6%,91.8,88.7,92.3
COc1cc(C(=O)N2CCN(c3ccccc3OC)CC2)c(N)cc1OCCCN1CCN(c2ccccc2OC)CC1,69.8,84.6,100,93.2,108%,79.4%,92.7,96,85.9%,103%,8.81% (active),83.4,80.3%,92.5%,110,96.9%,89.9%,104,85.2,98.7
O=C(O)c1ccc(P(=O)(O)O)c([N+](=O)[O-])c1,115,94.4,102,101,103%,99.1%,93,110,112%,108%,107%,97.7,108%,105%,110,99.2%,104%,92.2,114,102
CCCCC/C=C/C(=O)CCc1ccc(O)c(OC)c1,89.2,87.8,106,107,97.3%,60.8%,82.6,91.1,108%,76.9%,59.9%,23,79.3%,74.6%,86.9,96.4%,90.1%,91.9,80.7,88.2
COc1cc(-c2cc(-c3cc4c([nH]c5ccccc54)c(-c4cc(OC)c(OC)c(OC)c4)n3)cc(-c3ccccc3)n2)cc(OC)c1OC,69.1,77,95,78,64.8%,43.4%,42.8,79.6,84.8%,97.5%,16.7%,58.3,45.6%,72.6%,78.7,26.8%,66%,89,50.9,51.6
COc1ccccc1/C=C/C(=O)c1ccccc1,84.7,85,91.9,88.3,90%,62.7%,67,98.4,84.8%,87.6%,6.19% (active),90.8,80.5%,92%,87.9,101%,92%,94.3,85.7,61.6
